High-throughput results: PubChem, National Center for Advancing Translational Sciences (NCATS)
Hits are enriched below; roughly 4.5% of the tested compounds scored in any of these assays.
HTT-AS act: activators of huntingtin-antisense promoter activity; HEK293 HTT-AS promoter firefly luciferase reporter, 24 h; response scale: percent change from vehicle, -100% = no light; Potency, µM (series often up to 57.5 µM), inactives show at the highest dose activity change, positive = activation, hits mostly activators; 48,000 compounds, 0.24% hits; AID 1508624; note: potency is the fitted concentration of half-maximal effect; nearly all actives have a fitted effect of over 55% in size
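Quantitative HTS used concentration series of up to 57.5 uM final on HEK293 luciferase reporter cells, 24 h at 37 degrees C. Readout was Dual-Glo firefly luminescence.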
NTMT1 inhibitor: inhibitors of human N-terminal methyltransferase NTMT1. Q9BV86. Potency, µM (top dose mostly 114 µM), for inactives: top-dose activity change, negative = inhibition, hits mostly inhibitors. NTMT1 MTase-Glo SAH luminescence, purified enzyme. 59,000 compounds, 2.5% hits;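 note: potency is the fitted concentration of half-maximal effect; plate controls were DMSO vehicle for no effect and no enzyme for full effect; nearly all actives have a fitted effect of over 65% in size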
Target sequence (Q9BV86 whole entry, looked up): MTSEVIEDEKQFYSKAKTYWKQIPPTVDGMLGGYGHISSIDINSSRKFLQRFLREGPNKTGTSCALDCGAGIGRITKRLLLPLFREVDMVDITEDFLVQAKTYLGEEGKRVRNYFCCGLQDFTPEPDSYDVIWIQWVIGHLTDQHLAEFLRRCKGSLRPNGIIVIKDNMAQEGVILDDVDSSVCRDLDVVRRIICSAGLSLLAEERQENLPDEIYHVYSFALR
HTT prom inh: inhibitors of huntingtin promoter activity. HEK293 HTT promoter firefly luciferase reporter, 24 h. Potency, µM (doses to about 57.5 µM), without a hit: at the highest dose activity change, negative = inhibition, actives largely listed as inhibitors. 48,000 compounds, 0.93% hits. AID 1508623; note: potency is the fitted concentration of half-maximal effect; nearly all actives have a fitted effect of over 50% in size
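Firefly luciferase signal from promoter-reporter HEK293 cells was scaled between vehicle (0%) and zero RLU (-100%). Compounds were tested at final concentrations of up to 57.5 uM over 24 h at 37 degrees C. PTC124 at 50 uM final served as control inhibitor.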
GPR32 ag: agonists of human resolvin D1 receptor DRV1 (GPR32); CHO-K1 GPR32 beta-arrestin PathHunter luminescence, 90 min; zero percent set by DMSO-only wells; activation, % at 76.9 µM; 48,000 compounds, 2.5% hits; AID 1346428;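 active = activation of at least 60% and not above a set upper limit, about 1 call in 100 departs from these limits; inconclusive = activation of 40% to 60%, or above that upper limit; inactive = activation under 40%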; note: 0% is about no effect
Target sequence (O75388 whole entry, looked up): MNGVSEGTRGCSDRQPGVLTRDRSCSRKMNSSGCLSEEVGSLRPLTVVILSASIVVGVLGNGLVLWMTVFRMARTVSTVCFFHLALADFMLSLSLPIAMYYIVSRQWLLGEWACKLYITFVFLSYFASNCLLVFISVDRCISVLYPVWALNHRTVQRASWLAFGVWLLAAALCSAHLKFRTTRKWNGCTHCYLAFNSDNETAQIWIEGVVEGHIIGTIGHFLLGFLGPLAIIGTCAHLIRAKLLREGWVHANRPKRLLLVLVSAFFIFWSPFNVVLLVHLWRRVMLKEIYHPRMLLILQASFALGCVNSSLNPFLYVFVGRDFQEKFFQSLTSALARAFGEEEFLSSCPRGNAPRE
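Luminescent readout of beta-Gal complementation quantifies ligand-induced beta-arrestin association with GPR32 in CHO-K1 cells; 90 min compound incubation at 37 °C, detection 1 h at room temperature.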
OvCa metastasis: inhibitors of ovarian cancer cell adhesion and invasion in omental model | SKOV3ip1-GFP adhesion/invasion on 3D omental model, fluorescence | Potency, µM (doses to about 45.8 µM), without a hit: at the highest dose activity change, negative = inhibition, most hits filed as inhibitors | 46,000 compounds, 0.1% hits;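 note: potency is the fitted concentration of half-maximal effect; plate controls were DMSO wells for no effect and tomatine positive control wells for full effect; nearly all actives have a fitted effect of over 65% in size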
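Primary human omental fibroblast/mesothelial 3D culture pre-formed 48 h. SKOV3ip1-GFP cells added with compounds (0.36-46 umol/L), incubated 2 h RT/16 h 37 C, fixed; GFP cells quantified at 488/509 nm.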
* hit, by the source's call; ! = not active in a repeat; [ ] = dose if it differs, or a comment. Unless noted, calls come from the whole dose curve; as a rule, active = well fitted curve in the direction sought with a large enough effect; inconclusive = small, poorly fitted or top-dose-only effect, or another doubt; inactive = no such curve, though single readings can be large; an effect the other way counts as inactive or inconclusive.

Screening COC(=O)CNC(c1ccccc1)c1cc(Br)ccc1NC(=O)c1cc(OC)c(OC)c(OC)c1 (stereo not given) returned HTT-AS act -23%, NTMT1 inhibitor 4%, HTT prom inh -14%, GPR32 ag -9 and OvCa metastasis inactive.
Screening CSc1ncc(C(=O)N2CCN(c3ccc(Cl)cc3)CC2)c(C)n1 returned HTT-AS act -17%, NTMT1 inhibitor -12%, HTT prom inh -1%, GPR32 ag -5 and OvCa metastasis 14%.
CCOC(=O)N1CCc2c(sc(NCc3ccc(OC)c(OC)c3OC)c2C(=O)Nc2ccc(OC)cc2OC)C1 was read as HTT-AS act -86%, NTMT1 inhibitor 20%, HTT prom inh inconclusive, GPR32 ag 86* and OvCa metastasis -1%.
Screening CCC(=O)N1CCc2cc(Br)cc(S(=O)(=O)NCCc3ccc(OC)c(OC)c3)c21 returned HTT-AS act -12%, NTMT1 inhibitor -24%, HTT prom inh -6%, GPR32 ag 10 and OvCa metastasis inactive.
For Cc1ccc(C)c(N2CCN(S(=O)(=O)c3cc(C(=O)Nc4ccc(Oc5ccccc5)cc4)ccc3F)CC2)c1 the results were HTT-AS act -41%, NTMT1 inhibitor 6%, HTT prom inh 2µM*, GPR32 ag -7 and OvCa metastasis -7%.
`CC1CCN(C(=O)c2cc(-c3ccc(Cl)cc3)on2)CC1` gave HTT-AS act 2µM*, NTMT1 inhibitor -1%, HTT prom inh 74%, GPR32 ag 13 and OvCa metastasis -4%.
Screening Cc1ccc(C)c(N2CCN(C(=O)CCNS(=O)(=O)c3ccc4c(c3)CCN4C(=O)C3CC3)CC2)c1 returned HTT-AS act -45%, NTMT1 inhibitor -1%, HTT prom inh inconclusive, GPR32 ag 49 and OvCa metastasis -4%.
`COC(=O)CSCc1nc(-c2ccc(C(=O)OC)cc2)oc1C` gave HTT-AS act -90%, NTMT1 inhibitor 3%, HTT prom inh 2µM*, GPR32 ag -5 and OvCa metastasis -9%.
Screening CCn1c2ccccc2c2nnc(SCC(=O)Nc3ccccc3OC)nc21 returned HTT-AS act -14%, NTMT1 inhibitor 6%, HTT prom inh -10%, GPR32 ag -5 and OvCa metastasis inactive.
Screening COc1ccc(C(=O)CN2CCN(S(=O)(=O)c3ccc(C(C)C)cc3)CC2)cc1 returned HTT-AS act -25%, NTMT1 inhibitor 56µM*, HTT prom inh inconclusive, GPR32 ag 20 and OvCa metastasis -2%.
`CCOC(=O)c1ccc(N2C(=O)c3n[nH]c(-c4cccs4)c3C2c2ccc(OCC)cc2)cc1` (stereo not given) gave HTT-AS act -42%, NTMT1 inhibitor 5%, HTT prom inh inconclusive, GPR32 ag -19 and OvCa metastasis -10%.
Screening Cc1cccc(NC(=O)c2sc3nc4c(cc3c2N)CN(Cc2ccccc2)CC4)c1 returned HTT-AS act 1%, NTMT1 inhibitor -11%, HTT prom inh -20%, GPR32 ag -10 and OvCa metastasis -20%.
Screening CCCn1c(=O)sc2cc(NC(=O)COc3ccc(Cl)cc3)ccc21 returned HTT-AS act -27%, NTMT1 inhibitor -2%, HTT prom inh -20%, GPR32 ag 49 and OvCa metastasis -8%.
`Cc1cc(C)c2c(n1)SCC(=O)N2CC(=O)Nc1ccc(C)c(C)c1` gave HTT-AS act -17%, NTMT1 inhibitor -1%, HTT prom inh -23%, GPR32 ag 1 and OvCa metastasis inactive.
For O=C(Nc1ccc(Br)cc1)C1CCCN1S(=O)(=O)c1ccc(F)cc1 (stereo not given) the results were HTT-AS act -42%, NTMT1 inhibitor -20%, HTT prom inh 35µM*, GPR32 ag -4 and OvCa metastasis -2%.
For Cc1cccc(N2CCN(S(=O)(=O)c3ccc4c(c3)C(C(C)C)C(=O)N4)CC2)c1C (stereo not given) the results were HTT-AS act -86%, NTMT1 inhibitor -1%, HTT prom inh 13µM*, GPR32 ag inconclusive and OvCa metastasis inactive.
Screening Cc1ccc(-c2nnc(SCc3cccc(C#N)c3)o2)cc1 returned HTT-AS act 1%, NTMT1 inhibitor inconclusive, HTT prom inh 16%, GPR32 ag 3 and OvCa metastasis inactive.
Screening CCn1c(=O)cc(SCC(=O)NCCc2cccc(C)c2)c2ccccc21 returned HTT-AS act 0%, NTMT1 inhibitor -7%, HTT prom inh -16%, GPR32 ag 97* and OvCa metastasis -1%.
Screening Cc1cccc(N2CCN(S(=O)(=O)c3csc(C(N)=O)c3)CC2)c1C returned HTT-AS act -57%, NTMT1 inhibitor 2%, HTT prom inh 14µM*, GPR32 ag 8 and OvCa metastasis 10%.
Screening Cc1ccc(NC(=O)CSc2nnc3[nH]c(=O)cc(-c4ccccc4)n23)cc1Cl returned HTT-AS act 14µM*, NTMT1 inhibitor -5%, HTT prom inh 55%, GPR32 ag -9 and OvCa metastasis -5%.
`COc1cccc2sc(NC(=O)c3ccc(S(=O)(=O)N4CCC(C)CC4)cc3)nc12` gave HTT-AS act -45%, NTMT1 inhibitor 7%, HTT prom inh 28µM*, GPR32 ag -9 and OvCa metastasis inactive.
O=c1c2ccccc2nc2sc(Nc3cccc(N4CCNCC4)c3)nn12 was read as NTMT1 inhibitor 50µM*!.
CC(C)c1ccc(NC(=O)C2CCC(CNS(=O)(=O)c3ccc4c(c3)CCCC(=O)N4)CC2)cc1 (stereo not given) was read as HTT-AS act -50%, NTMT1 inhibitor 11%, HTT prom inh inconclusive, GPR32 ag 1 and OvCa metastasis inactive.
Screening COc1cc(N2CCC(N3CCN(C)CC3)CC2)ccc1Nc1ncc(Cl)c(Nc2ccccc2S(=O)(=O)C(C)C)n1 returned HTT-AS act -44%, NTMT1 inhibitor 25µM*!, HTT prom inh inconclusive and OvCa metastasis -7%.
For CC1=CC(=O)[C@]2(O[C@@H]3O[C@@H](C)[C@H](O)[C@@H](O)[C@H]3OC(=O)/C=C/c3ccccc3)C=CO[C@@H](O[C@@H]3O[C@H](CO)[C@@H](O)[C@H](O)[C@H]3O)[C@H]12 the results were NTMT1 inhibitor -13%[12.6 µM].
For CNC(=O)c1ccc2c(c1)CCO[C@H]2CCN1CCN(c2ccc(C(N)=O)cc2)CC1 the results were NTMT1 inhibitor -2%[57.5 µM].
For Cc1ccc(NC(=O)Cn2c(=O)oc3cc(S(=O)(=O)N4CCCCC4)ccc32)c(C)c1 the results were HTT-AS act -45%, NTMT1 inhibitor -1%, HTT prom inh inconclusive, GPR32 ag 115* and OvCa metastasis -8%.
`CCCn1c(-c2ccc(F)cc2)nc2c(NC3CC4CCC(C3)N4C)nc(C)nc21` (stereo not given) gave NTMT1 inhibitor 1%.
